Results filed as inconclusive are left out. The source made the active and inactive calls. Unless noted, calls come from the whole dose curve; as a rule, active = well fitted curve in the direction sought with a large enough effect in the repeat runs; inconclusive = weak or mixed curves; inactive = no such curve, though single readings can be large; an effect the other way counts as inactive or inconclusive.
What was measured:
[1] = target: Estrogen receptor beta (Homo sapiens) (UniProt Q92731); assay: qHTS assay to identify small molecule agonists of the estrogen receptor beta (ER-beta) signaling pathway (AID 1259377; active = well fitted activation curve with a large enough effect in the signal ratio in the repeat runs, not every such curve was filed as active; the % refers to the signal ratio)
How it was run: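 Agonist mode cell assay in GripTite HEK293T cells expressing an ER-beta fusion that drives beta-lactamase from an Upstream Activator Sequence; 16 hr compound exposure at 37C, then 2 h LiveBLAzer B/G FRET substrate at room temperature, fluorescence read-out.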

[2] = target: Estrogen receptor beta (Homo sapiens) (UniProt Q92731); assay: qHTS assay to identify small molecule antagonists of the estrogen receptor beta (ER-beta) signaling pathway (AID 1259378; active = well fitted inhibition curve with a large enough effect in the signal ratio in the repeat runs, not every such curve was filed as active; the % refers to the signal ratio)
How it was run: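 ER-beta-UAS-bla HEK293T cells in 2% charcoal-stripped FBS medium treated with compound plus 1nM final 17-beta-estradiol for 16 hr at 37C. Beta-lactamase reporter read by FRET substrate fluorescence after 2 hours at room temperature.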

[3] = qHTS assay to identify small molecule agonists of the androgen receptor (AR) signaling pathway in the presence of an antagonist - cell viability counter screen (AID 1259379);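 note: MDA-kb2 human breast cancer cells carrying an MMTV luciferase reporter; series mostly up to about 92 µM; nearly all actives have a fitted effect of over 25% in size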
How it was run: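 In MDA-kb2 cells (human breast carcinoma, MMTV-luciferase), compounds at 15 concentrations plus 3.0uM nilutamide; 16 hr, 37C, 0% CO2; CellTiter-Fluor fluorescence read for viability.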

[4] = qHTS assay to identify small molecule antagonists of the estrogen receptor beta (ER-beta) signaling pathway - cell viability counter screen (AID 1259382); note: series mostly up to about 92 µM; nearly all actives have a fitted effect of over 55% in size
How it was run: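 Tox21 10K library tested in qHTS format on ER-beta-bla HEK293T cells stimulated with 1nM E2; 16 hr treatment at 37C. Same-well CellTiter-Glo luminescence served as the cell viability measure.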

[5] = target: Estrogen receptor (Homo sapiens) (UniProt P03372); assay: qHTS assay to identify small molecule agonists of the estrogen receptor alpha (ER-alpha) signaling pathway in the presence of an antagonist (AID 1259383; calls by dose curve; note: top concentration of the series differs between compounds; nearly all actives have a fitted effect of over 15% in size)
How it was run: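 In VM7Luc4E2 cells, 4,000 per well, compounds at 15 concentrations were co-incubated 22hr at 37C with 10.0nM final ICI-182,780. Luminescence from the stably transfected 4×ERE-luciferase reporter was recorded 30min after ONE-Glo addition.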

[6] = qHTS assay to identify small molecule agonists or antagonists of the thyroid stimulating hormone receptor (TSHR) signaling pathway - wild type cell line counter screen (AID 1259384; calls by dose curve)
How it was run: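 Wild-type Hek293 cells, 800/well, 18 h at 37C, then compound with Ro20-1724 for 30 min RT. cAMP by HTRF (cAMP-d2/anti-cAMP cryptate), 1 h RT, fluorescence read. 15 concentrations, triplicates.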

[7] = target: Thyrotropin receptor (Homo sapiens) (UniProt P16473); assay: qHTS assay to identify small molecule antagonists of the thyroid stimulating hormone receptor (TSHR) signaling pathway (AID 1259385; calls by dose curve; note: nearly all actives have a fitted effect of over 20% in size)
How it was run: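 TSHR-HEK293 cells (800/well) plated 18 h, then compounds with Ro20-1724 and TSH at 1.5 ng/mL final, 30 min at room temperature. cAMP quantified by HTRF (cAMP-d2/anti-cAMP-cryptate, 1 h); 15 concentrations in triplicate.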

[8] = target: Progesterone receptor (Homo sapiens) (UniProt P06401); assay: qHTS assay to identify small molecule agonists of the progesterone receptor (PR) signaling pathway (AID 1346784; calls by dose curve; note: nearly all actives have a fitted effect of over 30% in size)
How it was run: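 Cells (PR-UAS-bla HEK 293T, GripTite) were plated in assay medium containing 2% charcoal-stripped FBS and incubated 6 hr. Test compounds in DMSO were added for 16 hr at 37C. FRET substrate was then loaded for 2 hr at room temperature before fluorescence reading.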

[9] = qHTS assay to identify small molecule antagonists of the progesterone receptor (PR) signaling pathway - cell viability counter screen (AID 1346798); note: series mostly up to about 92 µM; nearly all actives have a fitted effect of over 50% in size
How it was run: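 Counter screen for cytotoxicity: viability of PR-UAS-bla HEK293T cells was measured with CellTiter-Glo luminescence following 16 hr compound exposure in the presence of R5020.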

[10] = qHTS assay to identify small molecule agonists of the progesterone receptor (PR) signaling pathway - cell viability counter screen (AID 1346799; calls by dose curve; note: nearly all actives have a fitted effect of over 45% in size)
How it was run: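 Cells (PR-UAS-bla HEK293T) are plated at 3,000/well in 2% charcoal-stripped FBS medium, rested 6 hr, dosed and incubated 16 hr at 37C. CellTiter-Glo is then added and luminescence measured after 30 min at room temperature.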

[11] = qHTS assay to identify small molecule antagonists of the TGF-beta/Smad signaling pathway - cell viability counter screen (AID 1346824); note: nearly all actives have a fitted effect of over 50% in size
How it was run: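 SBE-bla HEK 293T cells, incubated overnight, then compound plus 0.25 ng/mL TGF-beta1 (stock added) for 5 hr at 37 C. Viability was read in the same wells by CellTiter-Glo luminescence after 30 min at room temperature.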

[12] = qHTS assay to identify small molecule agonists of the TGF-beta/Smad signaling pathway - cell viability counter screen (AID 1346829); note: top concentration of the series differs between compounds; nearly all actives have a fitted effect of over 45% in size
How it was run: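 Compound-treated SBE-bla HEK 293T cells (5 hr, 37 C) were assessed for viability with CellTiter-Glo in parallel with the reporter read.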

[13] = qHTS assay to identify small molecule agonists of the TGF-beta/Smad signaling pathway (AID 1346859; active = well fitted activation curve with a large enough effect in the signal ratio in the repeat runs, not every such curve was filed as active; the % refers to the signal ratio; note: series mostly up to about 77 µM)
How it was run: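 Reporter line: HEK 293T with stably integrated SBE-controlled beta-lactamase. Compound exposure lasts 5 hr at 37 C and 5% CO2; substrate loading follows for 2 hr at room temperature, with emission read at 460 and 530 nm.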

[14] = target: Thyrotropin-releasing hormone receptor (Homo sapiens) (UniProt P34981); assay: qHTS assay to identify small molecule antagonists of the thyrotropin-releasing hormone receptor (TRHR) signaling pathway (AID 1346877; active = well fitted inhibition curve with a large enough effect in the repeat runs, not every such curve was filed as active; note: series mostly up to about 51 µM)
How it was run: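 In this cell-based calcium flux format, HEK293 cells expressing TRHR received test compound for 5 min before the agonist TRH (1 nM final). Dye loading lasted 2 h at 37 °C.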

[15] = target: Thyrotropin-releasing hormone receptor (Homo sapiens) (UniProt P34981); assay: qHTS assay to identify small molecule agonists of the thyrotropin-releasing hormone receptor (TRHR) signaling pathway (AID 1346891; calls by dose curve; note: series mostly up to about 58 µM)
How it was run: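 Cells: TRHR-Hek293, seeded and incubated 18 h. Dye loading: 2 h at 37 °C. Compound added from DMSO stock by pin tool. Read-out: kinetic calcium fluorescence over 3 min.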

[16] = Human pregnane X receptor (PXR) small molecule agonists, qHTS cell viability counter screen (AID 1346977); note: nearly all actives have a fitted effect of over 50% in size
How it was run: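 Cytotoxicity counter screen run in the same wells as the PXR luciferase assay, using PXR-Luc HepG2 cells in charcoal-stripped serum medium. Viability: CellTiter-Fluor fluorescence after 24hr compound treatment.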

[17] = qHTS assay to identify small molecule agonists of the estrogen receptor beta (ER-beta) signaling pathway - cell viability counter screen (AID 1259380); note: nearly all actives have a fitted effect of over 30% in size
How it was run: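 Viability of ER-beta-UAS-bla HEK293T cells was determined by CellTiter-Glo luminescence following 16 hr treatment with test compounds at 37C.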

[18] = target: Progesterone receptor (Homo sapiens) (UniProt P06401); assay: qHTS assay to identify small molecule antagonists of the progesterone receptor (PR) signaling pathway (AID 1346795; active = well fitted inhibition curve with a large enough effect in the signal ratio in the repeat runs, not every such curve was filed as active; the % refers to the signal ratio)
How it was run: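 Antagonist mode: compounds tested against 1 nM (final) promegestone stimulation in HEK293T cells expressing PR-UAS-bla reporter, 16 hr at 37C, 5% CO2; beta-lactamase activity detected via B/G FRET substrate after 2 hr at room temperature.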

[19] = qHTS assay to identify small molecule agonists of the estrogen receptor alpha (ER-alpha) signaling pathway in the presence of an antagonist - cell viability counter screen (AID 1259386);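 note: series mostly up to about 92 µM; cells exposed to compounds for 22 h at 37 °C before the viability read; nearly all actives have a fitted effect of over 30% in size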
How it was run: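 Fluorescent CellTiter-Fluor viability signal from VM7Luc4E2 cells, with the reagent added during the final hour of a 22hr compound exposure at 37C in the presence of 10.0nM ICI-182,780.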

[20] = target: Androgen receptor (Homo sapiens) (UniProt P10275); assay: qHTS assay to identify small molecule agonists of the androgen receptor (AR) signaling pathway in the presence of an antagonist (AID 1259381; calls by dose curve; note: nearly all actives have a fitted effect of over 15% in size)
How it was run: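 Here, 15-concentration compound series were pin-transferred onto MDA-kb2 MMTV-luciferase cells already dosed with nilutamide (3.0uM final). After 16hr at 37C, ONE-Glo was added and luminescence read 30min later at room temperature.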

Measured: Potency

Chain of Androgen receptor (Homo sapiens) (P10275 whole entry, looked up): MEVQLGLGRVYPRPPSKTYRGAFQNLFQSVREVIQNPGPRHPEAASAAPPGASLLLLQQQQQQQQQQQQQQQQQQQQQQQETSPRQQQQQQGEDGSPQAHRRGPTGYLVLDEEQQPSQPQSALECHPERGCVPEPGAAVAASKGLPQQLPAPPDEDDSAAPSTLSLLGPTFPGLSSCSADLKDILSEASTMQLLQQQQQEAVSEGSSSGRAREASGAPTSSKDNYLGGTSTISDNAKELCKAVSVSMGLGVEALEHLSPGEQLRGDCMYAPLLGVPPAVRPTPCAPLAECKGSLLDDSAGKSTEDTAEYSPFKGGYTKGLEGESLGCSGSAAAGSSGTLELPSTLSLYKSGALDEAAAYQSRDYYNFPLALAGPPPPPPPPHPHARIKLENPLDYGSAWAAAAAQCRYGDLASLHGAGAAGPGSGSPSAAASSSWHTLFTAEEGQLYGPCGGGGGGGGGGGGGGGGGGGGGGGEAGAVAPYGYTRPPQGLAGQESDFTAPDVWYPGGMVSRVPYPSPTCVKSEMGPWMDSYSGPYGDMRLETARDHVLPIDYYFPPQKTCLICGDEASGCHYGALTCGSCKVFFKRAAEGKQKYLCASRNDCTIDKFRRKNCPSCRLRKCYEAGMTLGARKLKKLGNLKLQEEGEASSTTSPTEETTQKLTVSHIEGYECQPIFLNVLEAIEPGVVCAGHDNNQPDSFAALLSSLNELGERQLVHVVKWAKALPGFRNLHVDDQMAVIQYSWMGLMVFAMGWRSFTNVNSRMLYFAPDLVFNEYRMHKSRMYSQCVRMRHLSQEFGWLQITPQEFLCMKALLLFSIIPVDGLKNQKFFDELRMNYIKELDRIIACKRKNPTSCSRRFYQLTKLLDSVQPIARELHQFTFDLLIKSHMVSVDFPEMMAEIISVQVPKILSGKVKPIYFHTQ
Chain of Thyrotropin receptor (Homo sapiens) (P16473 whole entry, looked up): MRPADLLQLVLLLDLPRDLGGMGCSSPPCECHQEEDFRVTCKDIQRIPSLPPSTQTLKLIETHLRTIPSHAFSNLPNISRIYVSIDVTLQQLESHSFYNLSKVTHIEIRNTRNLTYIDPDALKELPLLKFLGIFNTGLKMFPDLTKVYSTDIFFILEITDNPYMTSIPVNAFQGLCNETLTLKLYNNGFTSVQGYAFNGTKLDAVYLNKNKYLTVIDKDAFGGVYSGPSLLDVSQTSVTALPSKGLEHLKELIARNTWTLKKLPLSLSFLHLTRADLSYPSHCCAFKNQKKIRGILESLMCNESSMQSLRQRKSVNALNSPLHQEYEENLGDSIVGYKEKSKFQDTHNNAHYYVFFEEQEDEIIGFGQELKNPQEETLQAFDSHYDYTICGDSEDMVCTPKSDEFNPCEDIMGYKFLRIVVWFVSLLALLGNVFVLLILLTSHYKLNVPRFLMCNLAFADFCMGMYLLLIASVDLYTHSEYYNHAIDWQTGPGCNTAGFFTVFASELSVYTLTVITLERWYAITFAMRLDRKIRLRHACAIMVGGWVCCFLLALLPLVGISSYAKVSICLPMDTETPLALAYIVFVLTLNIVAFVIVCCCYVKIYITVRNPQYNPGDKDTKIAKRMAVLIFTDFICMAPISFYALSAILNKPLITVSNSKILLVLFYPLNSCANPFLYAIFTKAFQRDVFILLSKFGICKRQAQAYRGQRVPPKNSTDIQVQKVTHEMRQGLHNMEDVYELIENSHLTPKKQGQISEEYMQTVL
Chain of Thyrotropin-releasing hormone receptor (Homo sapiens) (P34981 whole entry, looked up): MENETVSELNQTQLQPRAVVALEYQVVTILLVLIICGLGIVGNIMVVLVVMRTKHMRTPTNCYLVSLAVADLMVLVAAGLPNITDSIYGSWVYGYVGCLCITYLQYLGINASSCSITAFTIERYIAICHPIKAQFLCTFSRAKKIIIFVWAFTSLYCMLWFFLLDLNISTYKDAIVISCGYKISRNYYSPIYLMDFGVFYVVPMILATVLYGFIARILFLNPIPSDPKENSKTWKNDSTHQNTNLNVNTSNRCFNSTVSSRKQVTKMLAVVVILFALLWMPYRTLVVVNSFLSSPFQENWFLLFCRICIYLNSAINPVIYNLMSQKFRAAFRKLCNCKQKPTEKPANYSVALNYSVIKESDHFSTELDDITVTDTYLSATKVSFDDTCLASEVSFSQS
Chain of Estrogen receptor beta (Homo sapiens) (Q92731 whole entry, looked up, the tested form may be a part): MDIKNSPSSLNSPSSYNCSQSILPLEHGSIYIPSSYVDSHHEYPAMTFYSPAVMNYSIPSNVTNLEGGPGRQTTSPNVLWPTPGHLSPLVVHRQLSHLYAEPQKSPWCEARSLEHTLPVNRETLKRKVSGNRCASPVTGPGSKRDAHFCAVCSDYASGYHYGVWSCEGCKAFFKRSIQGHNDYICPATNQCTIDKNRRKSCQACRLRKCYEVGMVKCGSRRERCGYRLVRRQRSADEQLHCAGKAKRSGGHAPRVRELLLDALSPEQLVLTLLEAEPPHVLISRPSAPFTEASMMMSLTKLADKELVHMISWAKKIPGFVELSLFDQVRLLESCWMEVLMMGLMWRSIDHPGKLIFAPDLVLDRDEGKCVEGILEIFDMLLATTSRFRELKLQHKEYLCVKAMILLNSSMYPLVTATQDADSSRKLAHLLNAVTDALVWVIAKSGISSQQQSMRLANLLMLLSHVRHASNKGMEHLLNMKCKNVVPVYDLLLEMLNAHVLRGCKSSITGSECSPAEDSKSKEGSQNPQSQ
Chain of Estrogen receptor (Homo sapiens) (P03372 whole entry, looked up): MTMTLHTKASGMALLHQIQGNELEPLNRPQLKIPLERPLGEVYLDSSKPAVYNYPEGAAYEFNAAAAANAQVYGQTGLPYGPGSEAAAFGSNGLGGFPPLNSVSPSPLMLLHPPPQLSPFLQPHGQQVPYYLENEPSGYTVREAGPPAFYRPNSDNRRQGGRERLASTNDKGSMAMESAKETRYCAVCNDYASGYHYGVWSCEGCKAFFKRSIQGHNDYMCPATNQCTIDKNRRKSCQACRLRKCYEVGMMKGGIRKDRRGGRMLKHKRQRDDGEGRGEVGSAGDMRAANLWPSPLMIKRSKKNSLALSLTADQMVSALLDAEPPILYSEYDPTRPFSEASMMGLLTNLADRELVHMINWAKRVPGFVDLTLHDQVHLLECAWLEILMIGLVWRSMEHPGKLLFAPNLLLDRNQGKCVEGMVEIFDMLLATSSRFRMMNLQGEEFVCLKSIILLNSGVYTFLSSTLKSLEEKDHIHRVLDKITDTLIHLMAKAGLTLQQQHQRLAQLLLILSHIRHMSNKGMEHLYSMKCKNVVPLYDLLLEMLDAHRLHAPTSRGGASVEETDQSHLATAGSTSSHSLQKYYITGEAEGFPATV
Chain of Progesterone receptor (Homo sapiens) (P06401 whole entry, looked up): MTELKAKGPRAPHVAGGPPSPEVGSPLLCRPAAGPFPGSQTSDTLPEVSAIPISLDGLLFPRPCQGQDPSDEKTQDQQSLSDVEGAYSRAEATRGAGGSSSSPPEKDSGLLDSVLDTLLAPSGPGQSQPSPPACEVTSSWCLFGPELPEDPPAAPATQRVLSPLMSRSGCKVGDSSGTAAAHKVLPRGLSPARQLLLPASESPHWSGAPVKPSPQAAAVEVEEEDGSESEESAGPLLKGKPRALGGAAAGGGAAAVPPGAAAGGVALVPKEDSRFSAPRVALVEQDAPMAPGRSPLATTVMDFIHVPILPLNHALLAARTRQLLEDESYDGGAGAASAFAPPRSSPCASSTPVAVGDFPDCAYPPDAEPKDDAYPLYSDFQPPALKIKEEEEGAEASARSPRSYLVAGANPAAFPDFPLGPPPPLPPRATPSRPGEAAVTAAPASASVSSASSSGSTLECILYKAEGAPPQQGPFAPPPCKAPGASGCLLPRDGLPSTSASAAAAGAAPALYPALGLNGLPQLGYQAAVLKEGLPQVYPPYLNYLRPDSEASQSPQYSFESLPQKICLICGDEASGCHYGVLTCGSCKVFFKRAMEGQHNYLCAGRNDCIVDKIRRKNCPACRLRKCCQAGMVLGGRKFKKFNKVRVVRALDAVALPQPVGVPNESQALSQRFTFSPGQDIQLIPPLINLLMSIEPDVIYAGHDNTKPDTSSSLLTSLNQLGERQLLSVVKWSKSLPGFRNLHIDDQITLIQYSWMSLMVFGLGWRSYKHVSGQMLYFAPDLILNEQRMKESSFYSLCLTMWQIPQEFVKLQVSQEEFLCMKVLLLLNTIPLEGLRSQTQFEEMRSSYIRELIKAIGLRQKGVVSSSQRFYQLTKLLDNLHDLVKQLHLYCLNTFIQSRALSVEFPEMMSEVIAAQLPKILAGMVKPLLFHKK

O=C(CO)[C@@H](O)[C@H](O)[C@@H](O)CO
not listed: [17] | [18] | [19] | [20]
inactive: all other assays above

CCCCCCCCN1CCCC1=O
not listed: [5] | [6] | [9] | [19] | [20]
inactive: all other assays above

Nc1ccncc1N
not listed: [5] | [6] | [20]
inactive: all other assays above

Cc1ccc(-c2ncc(Cl)cc2-c2ccc(S(C)(=O)=O)cc2)cn1
not listed: [5] | [6] | [8] | [10] | [17]
inactive: all other assays above

CC(=O)OCC(=O)[C@@]1(O)[C@H](C)C[C@H]2[C@@H]3CCC4=CC(=O)C=C[C@]4(C)[C@@]3(F)[C@@H](O)C[C@@]21C
not listed: [5] | [8] | [10] | [18] | [20]
inactive: all other assays above

O=C(O)CCSCCC(=O)O
not listed: [14] | [15] | [17] | [18]
inactive: all other assays above

O=C(c1ccccc1)C1(O)CCCCC1
not listed: [5] | [12] | [18] | [19] | [20]
inactive: all other assays above

CC(C)C(=O)OC(=O)C(C)C
not listed: [5] | [19] | [20]
inactive: all other assays above

C[C@@H]1CCC[C@H](C)N1
not listed: [5] | [14] | [15] | [20]
inactive: all other assays above

CC(=O)c1ccccc1[N+](=O)[O-]
not listed: [6] | [17] | [18] | [20]
inactive: all other assays above

CCOc1ccccc1OCC
not listed: [5] | [9] | [12] | [14] | [15] | [20]
inactive: all other assays above

CC1OC1C1CCC2(C)OC2C1 (stereo unspecified)
not listed: [5] | [12] | [18] | [19] | [20]
inactive: all other assays above

C1CCC2(CCCCO2)OC1
not listed: [2] | [5] | [19] | [20]
inactive: all other assays above

C=COCC1CCC(COC=C)CC1 (stereo unspecified)
not listed: [2] | [14] | [15] | [20]
inactive: all other assays above

NS(=O)(=O)Cc1noc2ccccc12
not listed: [2] | [5] | [14] | [15] | [18]
inactive: all other assays above

Cc1cccc(C)c1NC(=O)CC12CCCN1CCC2
not listed: [2] | [9] | [18] | [20]
inactive: all other assays above

O=Cc1cccc(Br)c1
not listed: [5] | [17] | [18] | [20]
inactive: all other assays above
